Measured values reported in the supplement of paper PMC9023506.
Structures can show the parent of a compound that is named as a salt.

What follows are compounds tested on Danio rerio larvae (5 dpf) (assay: habituation to 1-s acoustic pulses, difference vs DMSO (percentage points (treated minus DMSO)); higher = more of the behaviour than the DMSO vehicle control). Conditions: 10 µM; exposure time: 3 h pre-incubation + 3 h imaging.
Procedure: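 5-dpf wild-type zebrafish larvae were imaged in 96-well plates. They were treated with 190 Tocris FDA-approved drugs at 10 µM (1 µl/ml DMSO) for 3 h before and 3 h during imaging at 28.5 °C, 48 larvae per drug. Automated image analysis gave % time moving and optomotor responses. Values are drug group mean minus DMSO vehicle mean (n=844), in percentage points, for 10 behaviours.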

Structure (SMILES) | habituation to 1-s acoustic pulses
CCC(=O)O[C@]1(C(=O)SCF)[C@H](C)C[C@H]2[C@@H]3C[C@H](F)C4=CC(=O)C=C[C@]4(C)[C@@]3(F)[C@@H](O)C[C@@]21C [Fluticasone propionate] | 3.04
CC(C)OC(=O)C(C)(C)Oc1ccc(C(=O)c2ccc(Cl)cc2)cc1 [Fenofibrate] | -5.04
COc1ccc(-c2ccc3cc(C(=O)O)ccc3c2)cc1C12CC3CC(CC(C3)C1)C2 [Adapalene] | 2.52
CN1CCN2c3ncccc3Cc3ccccc3C2C1 (stereo not given) [Mirtazapine] | -2.79
OC(CNCC(O)C1CCc2cc(F)ccc2O1)C1CCc2cc(F)ccc2O1 (stereo not given) [Nebivolol hydrochloride] | -9.34
COc1cc(Nc2c(C#N)cnc3cc(OCCCN4CCN(C)CC4)c(OC)cc23)c(Cl)cc1Cl [Bosutinib] | 0.4
CCOC(=O)[C@H](CCc1ccccc1)N[C@@H](C)C(=O)N1[C@H](C(=O)O)C[C@@H]2CCC[C@@H]21 [Ramipril] | -1.94
Cc1nc(-c2ccc(OCC(C)C)c(C#N)c2)sc1C(=O)O [Febuxostat] | -2.75
CCCCc1nc(Cl)c(CO)n1Cc1ccc(-c2ccccc2-c2nnn[nH]2)cc1 [Losartan potassium] | 0.91
CN(C)CCC[C@@]1(c2ccc(F)cc2)OCc2cc(C#N)ccc21 [Escitalopram oxalate] | -4.74
COc1ccccc1Oc1c(NS(=O)(=O)c2ccc(C(C)(C)C)cc2)nc(-c2ncccn2)nc1OCCO [Bosentan] | 4.23
O=C(Nc1c(Cl)cncc1Cl)c1ccc(OC(F)F)c(OCC2CC2)c1 [Roflumilast] | -1.13
CN1CC2c3ccccc3Oc3ccc(Cl)cc3C2C1 (stereo not given) [Asenapine maleate] | -9.25
CC1CNc2c(cccc2S(=O)(=O)N[C@@H](CCCNC(=N)N)C(=O)N2CC[C@@H](C)C[C@@H]2C(=O)O)C1 (stereo not given in full) [Argatroban] | -0.436
CCc1c2c(nc3ccc(OC(=O)N4CCC(N5CCCCC5)CC4)cc13)-c1cc3c(c(=O)n1C2)COC(=O)[C@]3(O)CC | 10.3
NS(=O)(=O)c1cc(C(=O)O)c(NCc2ccco2)cc1Cl [Furosemide] | 1.08
N#C[C@@H]1C[C@@H]2C[C@@H]2N1C(=O)[C@@H](N)C12CC3CC(CC(O)(C3)C1)C2 [Saxagliptin hydrochloride] | 1.97
CN1CCN(CCCN2c3ccccc3Sc3ccc(Cl)cc32)CC1 [Prochlorperazine dimaleate] | -7.34
CCOC(=O)c1ncn2c1CN(C)C(=O)c1cc(F)ccc1-2 [Flumazenil] | -2.91
Cc1cccc(CN2CCN(C(c3ccccc3)c3ccc(Cl)cc3)CC2)c1 (stereo not given) [Meclizine dihydrochloride] | -10.1

Structure (SMILES) | habituation to 1-s acoustic pulses
CCOc1nc2cccc(C(=O)O)c2n1Cc1ccc(-c2ccccc2-c2nnn[nH]2)cc1 [Candesartan] | 4.86
CCCC1O[C@@H]2C[C@H]3[C@@H]4CCC5=CC(=O)C=C[C@]5(C)[C@H]4[C@@H](O)C[C@]3(C)[C@]2(C(=O)CO)O1 (stereo not given in full) [Budesonide] | -1.73
CCCCC1=NC2(CCCC2)C(=O)N1Cc1ccc(-c2ccccc2-c2nnn[nH]2)cc1 [Irbesartan] | 1.51
Nc1cccc2c1CN(C1CCC(=O)NC1=O)C2=O (stereo not given) [Lenalidomide] | -1.09
CC(c1cc2ccccc2s1)N(O)C(N)=O (stereo not given) [Zileuton] | 7.12
Nc1nc2[nH]cc(CCc3ccc(C(=O)N[C@@H](CCC(=O)O)C(=O)O)cc3)c2c(=O)[nH]1 [Pemetrexed] | -1.43
OCCN(CCO)c1nc(N2CCCCC2)c2nc(N(CCO)CCO)nc(N3CCCCC3)c2n1 [Dipyridamole] | 0.822
CCOc1cc(CC(=O)N[C@@H](CC(C)C)c2ccccc2N2CCCCC2)ccc1C(=O)O [Repaglinide] | -8.43
CCOC(=O)C1=C(C)NC(C)=C(C(=O)OC)C1c1cccc(Cl)c1Cl (stereo not given) [Felodipine] | -11.1
CN(C)CCc1c[nH]c2ccc(C[C@H]3COC(=O)N3)cc12 [Zolmitriptan] | -1.85
Clc1ccc(COC(Cn2ccnc2)c2ccc(Cl)cc2Cl)c(Cl)c1 (stereo not given) [Miconazole nitrate] | -15.5
Cc1ccc(O)c([C@H](CCN(C(C)C)C(C)C)c2ccccc2)c1 [Tolterodine L-tartrate] | -4.35
NC(=O)OCC(COC(N)=O)c1ccccc1 [Felbamate] | 2.95
CC(C)COCC(CN(Cc1ccccc1)c1ccccc1)N1CCCC1 (stereo not given) [Bepridil hydrochloride] | -6.51
COC(=O)C1=C(C)NC(C)=C(C(=O)OC(C)C)C1c1cccc2nonc12 (stereo not given) [Isradipine] | -13.5
Cc1cc2c(s1)Nc1ccccc1N=C2N1CCN(C)CC1 [Olanzapine] | 0.145
N#Cc1ccc(C(c2ccc(C#N)cc2)n2cncn2)cc1 [Letrozole] | 2.44
O=C(NCC1CCCCN1)c1cc(OCC(F)(F)F)ccc1OCC(F)(F)F (stereo not given) [Flecainide acetate] | -2.35
C[C@H]1O[C@H](O[C@H]2[C@H](O)[C@@H](O)[C@@H](O[C@H]3[C@H](O)[C@@H](O)C(O)O[C@@H]3CO)O[C@@H]2CO)[C@H](O)[C@@H](O)[C@@H]1N[C@H]1C=C(CO)[C@@H](O)[C@H](O)[C@H]1O (stereo not given in full) [Acarbose] | 3.26
Clc1ccc2nsnc2c1NC1=NCCN1 [Tizanidine hydrochloride] | -2.36
